From PubChem BioAssay AID1159580 (chemical genetic matrix, 2015)
Hit rate of the full screen: of about 5,500 compounds, about 2,000 (36%) were called active. Not shown: some 18% with an inconclusive outcome. Cut-off read from the data, not from the text of the source: active = normalized growth mostly below about 0.91 (no sharp cut-off); inconclusive = no clear call, values can overlap the other calls; inactive = mostly above about 0.92. The list shows a part of the results.

Assay: chemical genetic growth profiling, strain panel (AID 1159580);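 note: tested at 20 µM; growth read once vehicle control cultures reached saturation at 30 °C; 1 = growth at the plate median or of vehicle wells; lower values mean less growth of the strain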
Conditions: growth OD

Measured: normalized growth

N#C/C(=C\c1cccc(O)c1)C(=O)O
inactive: S. cerevisiae deletion strains, locus YJR075W, strain HOC1, active compounds read low 0.98 | S. cerevisiae deletion strains, locus YKL009W, strain mrt4, active compounds read low 0.989 | S. cerevisiae deletion strains, locus YKL068W, active compounds read low 0.998 | S. cerevisiae deletion strains, locus YKL085W, strain MDH1 (second series), active compounds read low 0.951 | S. cerevisiae deletion strains, locus YKL085W, strain MDH1, active compounds read low 0.951 | S. cerevisiae deletion strains, locus YKL160W, strain elf1, active compounds read low 0.977 | S. cerevisiae deletion strains, locus YKL190W, strain CNB1, active compounds read low 0.99 | S. cerevisiae deletion strains, locus YKR001C, strain vps1, active compounds read low 1 | S. cerevisiae deletion strains, locus YKR026C, strain gcn3, active compounds read low 1 | S. cerevisiae deletion strains, locus YKR091W, strain srl3, active compounds read low 0.976 | S. cerevisiae deletion strains, locus YLL001W, strain dnm1, active compounds read low 1.03 | S. cerevisiae deletion strains, locus YLL026W, active compounds read low 0.974 | S. cerevisiae deletion strains, locus YLL041C, strain sdh2, active compounds read low 0.984 | S. cerevisiae deletion strains, locus YLR027C, strain aat2, active compounds read low 0.985 | S. cerevisiae deletion strains, locus YLR039C, strain RIC1, active compounds read low 1.01 | S. cerevisiae deletion strains, locus YLR058C, strain SHM2, active compounds read low 0.979 | S. cerevisiae deletion strains, locus YLR102C, strain apc9, active compounds read low 0.988 | S. cerevisiae deletion strains, locus YLR113W, strain HOG1, active compounds read low 0.971 | S. cerevisiae deletion strains, locus YLR221C, strain rsa3, active compounds read low 1.02 | S. cerevisiae deletion strains, locus YLR258W, strain gsy2, active compounds read low 0.977 | S. cerevisiae deletion strains, locus YLR262C, strain YPT6 (second series), active compounds read low 0.974 | S. cerevisiae deletion strains, locus YLR262C, strain YPT6, active compounds read low 0.957 | S. cerevisiae deletion strains, locus YLR268W, strain sec22, active compounds read low 0.987 | S. cerevisiae deletion strains, locus YLR320W, strain mms22, active compounds read low 1.03 | S. cerevisiae deletion strains, locus YLR330W, strain CHS5, active compounds read low 0.989 | S. cerevisiae deletion strains, locus YLR342W, strain FKS1 (second series), active compounds read low 1.09 | S. cerevisiae deletion strains, locus YLR342W, strain FKS1, active compounds read low 0.99 | S. cerevisiae deletion strains, locus YLR357W, strain rsc2, active compounds read low 0.988 | S. cerevisiae deletion strains, locus YLR370C, strain arc18, active compounds read low 0.978 | S. cerevisiae deletion strains, locus YLR371W, strain rom2, active compounds read low 1 | S. cerevisiae deletion strains, locus YLR384C, strain iki3, active compounds read low 0.991 | S. cerevisiae deletion strains, locus YLR418C, strain cdc73, active compounds read low 0.964 | S. cerevisiae deletion strains, locus YML016C, strain PPZ1, active compounds read low 1 | S. cerevisiae deletion strains, locus YML032C, strain rad52, active compounds read low 1.02 | S. cerevisiae deletion strains, locus YML120C, strain ndi1, active compounds read low 0.992 | S. cerevisiae deletion strains, locus YML124C, strain tub3, active compounds read low 1 | S. cerevisiae deletion strains, locus YMR058W, strain fet3, active compounds read low 0.997 | S. cerevisiae deletion strains, locus YMR078C, strain ctf18, active compounds read low 0.996 | S. cerevisiae deletion strains, locus YMR125W, strain sto1, active compounds read low 0.991 | S. cerevisiae deletion strains, locus YMR129W, active compounds read low 0.964 | S. cerevisiae deletion strains, locus YMR205C, strain PFK2, active compounds read low 1.02 | S. cerevisiae deletion strains, locus YMR223W, strain ubp8, active compounds read low 1.05 | S. cerevisiae deletion strains, locus YMR231W, strain pep5, active compounds read low 0.991 | S. cerevisiae deletion strains, locus YMR263W, strain SAP30, active compounds read low 0.979 | S. cerevisiae deletion strains, locus YMR307W, strain GAS1, active compounds read low 1.08 | S. cerevisiae deletion strains, locus YNL067W, strain RPL9B, active compounds read low 0.989 | S. cerevisiae deletion strains, locus YNL071W, strain lat1, active compounds read low 0.997 | S. cerevisiae deletion strains, locus YNL128W, strain TEP1, active compounds read low 0.928 | S. cerevisiae deletion strains, locus YNL153C, strain GIM3, active compounds read low 0.984 | S. cerevisiae deletion strains, locus YNL183C, strain NPR1, active compounds read low 0.915 | S. cerevisiae deletion strains, locus YNL209W, strain ssb2, active compounds read low 1 | S. cerevisiae deletion strains, locus YNL233W, strain BNI4, active compounds read low 1.01 | S. cerevisiae deletion strains, locus YNL248C, strain rpa49, active compounds read low 0.963 | S. cerevisiae deletion strains, locus YNL250W, strain rad50, active compounds read low 0.991 | S. cerevisiae deletion strains, locus YNL271C, strain bni1, active compounds read low 1.01 | S. cerevisiae deletion strains, locus YNL298W, strain CLA4, active compounds read low 1 | S. cerevisiae deletion strains, locus YNL307C, strain MCK1, active compounds read low 1.03 | S. cerevisiae deletion strains, locus YNL322C, strain KRE1 (second series), active compounds read low 0.952 | S. cerevisiae deletion strains, locus YNL322C, strain KRE1, active compounds read low 0.979 | S. cerevisiae deletion strains, locus YNR049C, strain mso1, active compounds read low 0.961 | S. cerevisiae deletion strains, locus YNR052C, strain pop2, active compounds read low 0.995 | S. cerevisiae deletion strains, locus YOL006C, strain TOP1, active compounds read low 0.975 | S. cerevisiae deletion strains, locus YOL012C, strain htz1 1.3 | S. cerevisiae deletion strains, locus YOL147C, strain pex11, active compounds read low 0.994 | S. cerevisiae deletion strains, locus YOR001W, strain rrp6, active compounds read low 1.02 | S. cerevisiae deletion strains, locus YOR061W, strain CKA2, active compounds read low 0.96 | S. cerevisiae deletion strains, locus YOR069W, strain VPS5, active compounds read low 0.997 | S. cerevisiae deletion strains, locus YOR070C, strain gyp1, active compounds read low 0.993 | S. cerevisiae deletion strains, locus YOR080W, strain dia2, active compounds read low 0.984 | S. cerevisiae deletion strains, locus YOR083W, strain WHI5, active compounds read low 0.916 | S. cerevisiae deletion strains, locus YOR106W, strain vam3, active compounds read low 0.924 | S. cerevisiae deletion strains, locus YOR136W, strain idh2, active compounds read low 1.01 | S. cerevisiae deletion strains, locus YOR144C, strain elg1, active compounds read low 0.989 | S. cerevisiae deletion strains, locus YOR184W, strain ser1, active compounds read low 1.06 | S. cerevisiae deletion strains, locus YOR231W, strain MKK1, active compounds read low 0.973 | S. cerevisiae deletion strains, locus YOR265W, strain rbl2, active compounds read low 0.964 | S. cerevisiae deletion strains, locus YOR270C, strain vph1, active compounds read low 0.997 | S. cerevisiae deletion strains, locus YOR290C, strain snf2, active compounds read low 0.967 | S. cerevisiae deletion strains, locus YOR316C, strain cot1, active compounds read low 0.986 | S. cerevisiae deletion strains, locus YPL051W, strain arl3, active compounds read low 0.981 | S. cerevisiae deletion strains, locus YPL055C, strain LGE1, active compounds read low 0.96 | S. cerevisiae deletion strains, locus YPL078C, strain atp4, active compounds read low 0.991 | S. cerevisiae deletion strains, locus YPL106C, strain sse1, active compounds read low 0.961 | S. cerevisiae deletion strains, locus YPL240C, strain hsp82, active compounds read low 0.986 | S. cerevisiae deletion strains, locus YPL241C, strain CIN2, active compounds read low 0.987 | S. cerevisiae deletion strains, locus YPL256C, strain CLN2, active compounds read low 0.977 | S. cerevisiae deletion strains, locus YPR119W, strain clb2, active compounds read low 0.987 | S. cerevisiae deletion strains, locus YPR141C, strain kar3, active compounds read low 0.975 | S. cerevisiae deletion strains, locus YPR163C, strain tif3, active compounds read low 0.998 | S. cerevisiae deletion strains, locus YPR167C, strain met16, active compounds read low 0.981 | S. cerevisiae deletion strains, strain wtn01, active compounds read low 0.98 | S. cerevisiae strains, strain wild type, active compounds read low 1.02
